According to PubChem BioAssay (NCATS):
Inconclusive results are not listed. Calls of active or inactive are those of the source. Calls follow the shape of the dose curve; as a rule, active = well fitted inhibition curve with a large enough effect; inconclusive = small, poorly fitted or top-dose-only effect; inactive = no such curve, though single readings can be large or run the other way.

These molecules were tested on Zika virus NS2B-NS3 protease (linked construct) (assay: Primary screen NINDS Rhodamine qHTS for Zika virus inhibitors (AID 1347160; also: nearly all actives have a fitted effect of over 55% in size)). Conditions: purified NS2B-NS3 protease, Rhodamine110 substrate fluorescence; series mostly up to 33.1 µM; activity change, negative = inhibition: at the top concentration.
Method in brief: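 Purified NS2B-NS3 protease with the NS2B hydrophilic domain joined by a flexible linker (25 nM) in 10 mM Tris-HCl pH 8.0, 0.01% Tween 20, preincubated 15 min at RT with compound; Rhodamine110 peptide substrate 1.5 µM; fluorescence change over 15 min; 4-parameter Hill fit.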
% is scaled to controls: 0 for no effect and ±100 for the full control effect; potency is read from the fitted curve at half-maximal effect.

| SMILES | activity change, negative = inhibition | outcome | Potency |
| --- | --- | --- | --- |
| CC1=C(CO)CC(C(C)C2CCC3C4CC=C5CC(OC6OC(COC7OC(CO)C(O)C(O)C7O)C(O)C(O)C6O)CC(O)C5(C)C4CCC23C)OC1=O (centres undefined) | 17.2% [at 15.1 µM] (inactive) | – | – |
| CC1=CC(=O)CC(C)(C)C1CCC(C)O[C@@H]1O[C@H](CO)[C@@H](O)[C@H](O)[C@H]1O (some centres undefined) | – | inactive [at 33.1 µM] | – |
| CC1(C)CC[C@]2(C(=O)O[C@@H]3O[C@H](CO[C@@H]4O[C@H](CO)[C@@H](O)[C@H](O)[C@H]4O)[C@@H](O)[C@H](O[C@@H]4O[C@H](CO)[C@@H](O)[C@H](O)[C@H]4O)[C@H]3O)[C@H](O)C[C@]3(C)C(=CCC4[C@@]5(C)CC[C@H](O[C@@H]6OC[C@@H](O)[C@H](O)[C@H]6O)[C@@](C)(C(=O)O)C5CC[C@]43C)[C@@H]2C1 (some centres undefined) | -0.322% [at 15.1 µM] (inactive) | – | – |
| NC(=O)c1ccc(F)c2c1C[C@@H](N(C1CCC1)C1CCC1)CO2 | – | inactive | – |
| O=C(O)c1ccnc2cc(-c3nc4ccccc4n3CCN3CCCCC3)sc12 | 83.5% [at 57.1 µM] (inactive) | – | – |
| C/C(=C/CO)CC[C@H]1[C@]2(C)C[C@H](O)CC(C)(C)[C@H]2CC[C@]1(C)O | 0.504% (inactive) | – | – |
| C[C@H]1CC(=O)C2=C(C1)C(O)C(O)[C@@]1(O)[C@H]2C(=O)c2cccc(O)c2[C@@H]1O (some centres undefined) | – | inactive [at 33.1 µM] | – |
| CSCC1OC(n2cnc3c(=O)[nH]cnc32)C(O)C1O (centres undefined) | 34.4% [at 57.1 µM] (inactive) | – | – |
| CCOC(=O)C(CCc1ccccc1)NC(C)C(=O)N1Cc2ccccc2CC1C(=O)O (centres undefined) | 35.9% [at 57.1 µM] (inactive) | – | – |
| COc1cc(C[C@@]2(O)CO[C@@H](c3ccc(O[C@@H]4O[C@H](CO)[C@@H](O)[C@H](O)[C@H]4O)c(OC)c3)[C@H]2CO)ccc1O | – | inactive [at 33.1 µM] | – |
| CC1=C2CC(=O)C(C)CC/C=C(\C)CC2OC1=O (centres undefined) | – | inactive | – |
| CC(C)=C1CC2[C@](C)(CC[C@@H](OC(=O)C3(C)OC3C)[C@@]2(C)O)CC1=O (some centres undefined) | -7.2% (inactive) | – | – |
| CCN(CCN(C)C)C(=O)CNCc1cc(C(N)=O)ccn1 | 5.41% [at 57.1 µM] (inactive) | – | – |
| C/C=C(\C)C(=O)OC[C@H]1O[C@@H](O[C@H]2[C@@H](O[C@H]3O[C@H](CO)[C@@H](O)[C@H](O)[C@H]3O[C@@H]3O[C@H](CO)[C@@H](O)[C@H](O)[C@H]3O)O[C@H](COC(=O)/C(C)=C/C)[C@@H](O)[C@@H]2O)[C@H](O)[C@@H](O)[C@@H]1O | 5.37% [at 15.1 µM] (inactive) | – | – |
| CC1(C)CC[C@]2(C(=O)O[C@@H]3O[C@H](CO)[C@@H](O)[C@H](O)[C@H]3O)CC[C@]3(C)C(=CCC4[C@@]5(C)C[C@H](O)[C@H](O[C@@H]6OC[C@@H](O)[C@H](O)[C@H]6O)[C@@](C)(CO)C5CC[C@]43C)C2C1 (some centres undefined) | 19.8% [at 15.1 µM] (inactive) | – | – |
| COc1ccc2[nH]c(S(=O)Cc3ncc(C)c(OC)c3C)nc2c1 (centres undefined) | 16.1% [at 57.1 µM] (inactive) | – | – |
| CCCC(C(=O)O)c1c(C)nc2ccc(Cl)cc2c1-c1ccccc1 (centres undefined) | – | – | 14.1 µM (active) |
| CCC(=O)N1CCc2cc(OC)c(O)cc2C1 | -6.32% [at 57.1 µM] (inactive) | – | – |
| CN1CCCC1Cc1c[nH]c2ccc(CCS(=O)(=O)c3ccccc3)cc12 (centres undefined) | – | inactive | – |
| CO[C@@H]1[C@]2(O)C(=O)N3/C=C\C(C)(C)c4[nH]c5ccccc5c4/C=C\3C(=O)N2[C@]23[C@H](CO)C(C)(C)N2c2ccccc2[C@]13O | – | inactive [at 33.1 µM] | – |

| SMILES | activity change, negative = inhibition | outcome | Potency |
| --- | --- | --- | --- |
| CC(C)c1ccc2c(c1)CCC1[C@](C)(C(=O)O)CCC[C@]21C (some centres undefined) | – | – | 12.4 µM (active) |
| NC(=O)NCCCC(NC(=O)Cc1ccccc1)C(=O)O (centres undefined) | 22% [at 57.1 µM] (inactive) | – | – |
| C[C@]12CCC[C@](C)(C(=O)O)C1CCC13CC(CO)C(CCC12)C3 (some centres undefined) | 3.81% (inactive) | – | – |
| CC(=O)OCC1OC(O[C@H]2CC[C@]34C[C@]35CC(O)[C@]3(C)[C@@H]([C@H](C)CC/C=C(\C)C(=O)O)C(O)C[C@@]3(C)C5CC[C@H]4C2(C)C)C(O)C(O)C1OC1OCC(O)C(O)C1O (some centres undefined) | – | inactive [at 15.1 µM] | – |
| CN1CCc2cc(Cl)c(O)cc2[C@@H](c2cccc3c2OCC3)C1 | 14.9% [at 57.1 µM] (inactive) | – | – |
| C=C1CC[C@@]2(OC1)O[C@H]1CC3C4CC=C5C[C@@H](O[C@@H]6O[C@@H](C)[C@H](O)[C@@H](O)[C@H]6O)C[C@@H](O[C@@H]6O[C@H](C)[C@H](O)[C@H](O)[C@H]6O[C@@H]6O[C@@H](C)[C@H](O)[C@@H](O)[C@H]6O)[C@]5(C)C4CC[C@]3(C)[C@H]1[C@@H]2C (some centres undefined) | -5.95% [at 15.1 µM] (inactive) | – | – |
| C[C@@H](NC(=O)c1cc(C(=O)N[C@@H](Cc2ccccc2)[C@H](O)CNC2CC2)cc(N(C)S(C)(=O)=O)c1)c1ccccc1 | -18.2% [at 57.1 µM] (inactive) | – | – |
| CC1=CC(=O)CC(C)(C)C1CO[C@@H]1O[C@H](CO)[C@@H](O)[C@H](O)[C@H]1O (some centres undefined) | 12.1% (inactive) | – | – |
| CC1(C(=O)O)CCCC2(C)C3CCC4CC3(CCC12)CC4(O)CO (centres undefined) | – | inactive [at 33.1 µM] | – |
| COc1ccc(NC(=O)c2ccc(-c3ccc(C(N)=O)cc3C)cc2)cc1N1CCN(C)CC1 | 33.6% [at 57.1 µM] (inactive) | – | – |
| C[C@@H]1O[C@@H](OC(=O)Cc2ccccc2)[C@H](O)[C@H](O)[C@H]1O | – | inactive | – |
| C=C1CC2C3(C)C=CC(=O)OC(C)(C)C3CC(OC(C)=O)C2(C)C2C(=O)OC(C)C(=O)C12C (centres undefined) | 4.84% (inactive) | – | – |
| CC(=O)OC[C@]12[C@@H](OC(=O)c3ccoc3)C[C@@H]3[C@@H](OC(C)=O)[C@]1(OC3(C)C)[C@@](C)(O)C[C@H](OC(=O)c1ccoc1)[C@@H]2OC(=O)c1ccoc1 | – | inactive [at 15.1 µM] | – |
| COC(=O)C1=C[C@@H](O)[C@@H](O)[C@H](O[C@@H]2O[C@H](CO)[C@@H](O)[C@H](O)[C@H]2OC(=O)/C=C/c2ccccc2)C1 | 15.9% (inactive) | – | – |
| COc1cc(Nc2nc3c(s2)CCCC3c2ccccc2)ccc1-n1cnc(C)c1 (centres undefined) | 19.6% [at 10.7 µM] (inactive) | – | – |
| Cc1ccccc1N1CCN(S(=O)(=O)C[C@]23CC[C@H](C[C@@H]2NC(=O)[C@@H](N)CCS(C)(=O)=O)C3(C)C)CC1 | – | inactive | – |
| COc1cc(O)cc2c1C(=O)OC(C)C2 (centres undefined) | 7.32% [at 57.1 µM] (inactive) | – | – |
| CNC(C)C(=O)NC(C(=O)N1CCCC1C(=O)Nc1cccc2ncccc12)C(C)C (centres undefined) | 18.9% [at 57.1 µM] (inactive) | – | – |
| CN1CCN(C(=O)c2cc3cc(Cl)ccc3[nH]2)CC1 | 9.56% [at 57.1 µM] (inactive) | – | – |
